# Bioassay records deposited in PubChem BioAssay by National Center for Advancing Translational Sciences (NCATS).
# In the library only some 4.2% were active in any assay of this set; here they are far more common.
# Sfp inh: qHTS Assay for Inhibitors of Bacillus subtilis Sfp phosphopantetheinyl transferase (PPTase) | Biochemical Sfp PPTase activity, qHTS | Potency, µM, actives largely listed as inhibitors | 310,000 compounds, 3.5% hits | AID 1490, 2009;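 note: the enzyme is Sfp with the accession as filed and its product quenches rhodamine fluorescence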
#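 After 15 min at room temperature with compound, 15 nM Sfp received 5 uM rhodamine-CoA plus 12.5 uM BHQ-2-ybbR (50 mM Hepes pH 7.6, 10 mM MgCl2). Rate came from the fluorescence difference over 30 min, ex 525/em 598 nm.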
# 12-LOX inh: Primary qHTS assay for inhibitors of human arachidonate 12S-lipoxygenase (ALOX12): Round 2; Polyunsaturated fatty acid lipoxygenase ALOX12 (Homo sapiens), P18054; purified 12hLO, xylenol orange hydroperoxide absorbance; Potency, µM (top dose mostly 108 µM), usual class: inhibitors; 580,000 compounds, 1.1% hits; AID 1671190, 2021
#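 Purified human 12hLO at 150 nM in 25 mM Hepes, 0.01% Triton X-100, pH 7.0, preincubated 15 min at room temperature with compound. Reaction started with 40 uM arachidonic acid, 30 min at room temperature. Hydroperoxide measured by Fe-xylenol orange, 573/405 nm absorbance ratio.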
# PLK1 PBD inh: qHTS for Inhibitors of PLK1-PDB (polo-like kinase 1 - polo-box domain): Primary Screen; Serine/threonine-protein kinase PLK1 (Homo sapiens), P53350; Plk1 PBD binding of FITC phosphopeptide, fluorescence polarization; Potency, µM, usual class: inhibitors; 360,000 compounds, 2.8% hits; AID 720504, 2013; note: series mostly up to about 57 µM; nearly all actives have a fitted effect of over 65% in size
# VDR inh: Inhibitors of the vitamin D receptor (VDR): qHTS | 400,000 compounds, 0.93% hits | Potency, µM, usual class: inhibitors | AID 504847, 2011 | VDR-SRC2-3 peptide fluorescence polarization, 2 h
# Target sequence (P11473 whole entry, looked up): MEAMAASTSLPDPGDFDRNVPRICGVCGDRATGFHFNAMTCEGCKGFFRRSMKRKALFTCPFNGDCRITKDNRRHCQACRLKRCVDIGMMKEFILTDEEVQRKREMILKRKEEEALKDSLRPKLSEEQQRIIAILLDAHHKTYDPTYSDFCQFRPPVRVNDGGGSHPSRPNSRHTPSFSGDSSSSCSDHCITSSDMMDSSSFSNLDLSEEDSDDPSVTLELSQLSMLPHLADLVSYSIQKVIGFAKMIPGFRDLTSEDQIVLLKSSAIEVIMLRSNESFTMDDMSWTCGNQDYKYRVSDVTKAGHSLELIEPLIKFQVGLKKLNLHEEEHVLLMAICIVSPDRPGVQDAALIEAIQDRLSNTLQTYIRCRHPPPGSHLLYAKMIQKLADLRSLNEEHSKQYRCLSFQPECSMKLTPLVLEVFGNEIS
#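 Fluorescence polarization assay measuring small-molecule disruption of VDR binding to the coregulator peptide SRC2-3. Compounds were pin-transferred (23 nl) into the reagent mix and incubated 2 h at room temperature before reading.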
# Numbers stand for hits; i = inactive; ? = inconclusive; nt = not tested or not shown. Calls come from the whole dose curve; as a rule, active = well fitted curve in the direction sought with a large enough effect; inconclusive = small, poorly fitted or top-dose-only effect, or another doubt; inactive = no such curve, though single readings can be large; an effect the other way counts as inactive or inconclusive.
SMILES,Sfp inh,12-LOX inh,PLK1 PBD inh,VDR inh
N#C/C(=C/c1cccc(C#N)c1)C(=O)c1c[nH]c2cc(F)ccc12,nt,11µM,nt,nt
Cc1nc(N2CCCCC2)c2sc(=S)n(C)c2n1,i,i,i,i
O=C(OCC(=O)c1c[nH]c2ccccc12)c1ccc(Br)o1,i,i,i,i
CCOC(=O)c1c(S(=O)(=O)N2CCCC2)nn(CC)c1C,nt,12.6µM,nt,nt
N#C/C(=N\Nc1ccccc1)C(N)=S,17.8µM,?,i,i
CCOc1cc(/C=N\Nc2nc(-c3ccc(C)cc3)c(NC(C)=O)s2)ccc1O,i,i,i,i
COc1ccc(NC(=S)Nc2ccc3nccnc3c2)cc1,45µM,i,i,i
Cc1ccc(C)c(OCCCC(=O)Nc2nccs2)c1,i,i,i,i
CCn1c(COc2ccc(Cl)cc2C)n[nH]c1=S,nt,14µM,nt,nt
Cc1ccc(C)n1-c1sc2c(c1C(=O)O)CCCC2,i,?,17µM,i
CCOC(=O)C1=C(C)Nc2ncnn2C1c1c[nH]c2ccccc12 (stereo not given),i,i,i,i
Cc1cc(C(=O)CSc2nnc(-c3ccccc3F)o2)c(C)n1Cc1cccs1,28µM,i,i,i
COc1cc(C2Nc3ccc4ncccc4c3C3=C2C(=O)CCC3)cc(OC)c1OC (stereo not given),i,i,i,i
Cn1c(O)c(N=NC(=O)c2ccccc2O)c2ccccc21,?,i,3.36µM,?
COc1cc(/C=N/Nc2nc(=O)[nH]nc2C)ccc1O,56µM,i,i,i
Cc1ccc(C(=O)n2nc(-c3ccco3)nc2NCc2cccs2)cc1,nt,i,nt,i
COc1ccccc1Nc1nc(-c2cccc(N3C(=O)c4ccccc4C3=O)c2)cs1,i,i,i,i
CCN(CC)CCNC(=S)Nc1ccc(F)cc1,28µM,i,i,i
COc1cc(OC)c(C(=O)N2Cc3cnc(CC(C)C)nc3C2)cc1OC,nt,i,nt,nt
CCC(=O)Nc1sc2c(c1C#N)CCC2,i,i,?,i
CCOc1ccc(C=NNc2ccc(S(=O)(=O)Nc3ccccc3C(=O)O)cc2[N+](=O)[O-])cc1OC,nt,nt,?,i
CCCNC(=O)NC(=O)CN(CC(C)O)c1ccccc1 (stereo not given),nt,i,nt,nt
Cc1cc(/C=N/n2cnnc2)c(C)n1-c1ccccc1,i,i,i,i
O=c1cc(-c2ccc(O)cc2)oc2c1ccc1ccccc12,nt,i,i,i
Nc1ccc(NC(=O)c2cc(Cl)ccc2O)c(Cl)c1,nt,nt,nt,i
SMILES,Sfp inh,12-LOX inh,PLK1 PBD inh,VDR inh
O=C(CN1CCN(c2ccc(F)cc2)CC1)Nc1nccs1,i,i,23.8µM,i
Cc1cc(C)n(C(C[N+](=O)[O-])c2ccc(Cl)cc2)n1 (stereo not given),i,?,17µM,?
Oc1ccc(-c2nc3ccc(Cl)cn3c2Nc2ccc(Cl)cc2)cc1,nt,?,nt,i
Cc1ccc(C(=O)COC(=O)c2ccc3c(c2)C(=O)N(c2cccc4ncccc24)C3=O)cc1,79µM,?,i,i
COc1ccc(-c2nnc(NC(=O)c3ccc(S(=O)(=O)N4CCCc5ccccc54)cc3)o2)cc1,i,nt,32µM,i
Oc1c(C(c2ccco2)N2CCOCC2)sc2ncnn12 (stereo not given),40µM,i,i,i
COc1ccc(Cc2c3cc(OC)c(OC)cc3cc[n+]2C)cc1OC,79.4µM,nt,?,i
O=C(Nc1cccc(NC(=O)c2cccnc2)c1)c1ccccc1,i,i,i,i
O=C(Cc1ccc(F)cc1)NC1CCN(c2ccccc2)C1=O (stereo not given),nt,i,nt,nt
Cc1cc(N2O[C@]34C=C[C@]25C[C@@H](O)CC[C@]5(C)C3CC[C@]2(C)[C@@H]([C@H](C)/C=C/[C@H](C)C(C)C)CC[C@H]24)no1 (stereo not given in full),nt,i,24µM,?
COc1ccc(C2=NN(C(=O)c3ccccc3)C(c3ccc(OC)c(OC)c3)C2)c(O)c1 (stereo not given),i,i,i,i
CC(C)(C)c1ccc(C(=O)NNC(=S)NCC2CCCO2)cc1 (stereo not given),i,i,i,i
Cc1ccc(NC(=S)NNC(=S)Nc2ccc(C)cc2)cc1,nt,?,?,79µM
COc1ccc(C2NC(=O)C(C#N)=C(S)N2c2cccc(C)c2)cc1OC (stereo not given),32µM,?,?,?
COc1cc(/C=N/Nc2nc(=O)[nH]nc2C)cc([N+](=O)[O-])c1O,56µM,i,i,i
